Our source for the growth values is PubChem BioAssay (NCI).

Compounds without any hit were thinned out: in the full panel of roughly 83,000, 20% have a hit.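 Cell lines were cultured in 96-well plates, exposed to a single compound concentration, and assessed for percent growth 48 hours later.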 A number with no mark means an inactive call. The source made the active and inactive calls. The calls were made as follows: active = growth percent below 10; inactive = the rest.

Some test systems named below: SR leukemia; RPMI-8226 leukemia; OVCAR-8 ovarian; OVCAR-5 ovarian; OVCAR-4 ovarian; SK-OV-3 ovarian; IGROV1 ovarian; OVCAR-3 ovarian; HS 578T breast; NCI/ADR-RES ovarian.
Common to all, as to assay: NCI-60 one-dose screen, 48 h (100 = growth as untreated, 0 = no growth, -100 = all killed)
What all share (conditions): 10 µM unless noted

With `COC12C=C/C(=C(/C(=O)OCc3ccncn3)C(=O)CCCCCCCCC3(OC)C=C/C(=C(/C(=O)OCc4ccncn4)C(=O)CCCCCCCC1)O3)O2`, the growth is -15.6% (active) in the test with SR leukemia; -22.3% (active) in the test with RPMI-8226 leukemia; 17.2% in the test with OVCAR-8 ovarian; -2.72% (active) in the test on OVCAR-5 ovarian; 12.2% in the test with OVCAR-4 ovarian; 52.8% in the test on SK-OV-3 ovarian. Moreover, the growth in the test on IGROV1 ovarian was -27.1% (active); with OVCAR-3 ovarian, -52.4% (active); in the test on HS 578T breast it was 38%; with NCI/ADR-RES ovarian, 7.59% (active).

Take `NC(=O)CSc1oc(-c2ccccc2)nc1S(=O)(=O)c1ccc(Br)cc1`: the growth with SR leukemia was 79.3%; with RPMI-8226 leukemia it was 81.1%; with OVCAR-8 ovarian, 49.4%; in the test on OVCAR-5 ovarian it was 109%; in the test with OVCAR-4 ovarian, 45.4%; in the test with SK-OV-3 ovarian it was 88.3%. Besides, the growth in the test with IGROV1 ovarian was 93%; in the test with OVCAR-3 ovarian, 62.5%; in the test with HS 578T breast it was 56.1%; in the test on NCI/ADR-RES ovarian, 86.4%.

Turning to `O=S(=O)(Nc1cc(F)cc(Cl)c1)c1ccc(-c2cnc(C3CC3)o2)cc1`, the growth in the test with SR leukemia was 25.4%; in the test with RPMI-8226 leukemia, 28.9%; in the test with OVCAR-8 ovarian, 39.8%; with OVCAR-5 ovarian it was 50.8%; with OVCAR-4 ovarian it was 52.5%; in the test with SK-OV-3 ovarian, 44.2%. Besides, the growth in the test with IGROV1 ovarian is 30%; with OVCAR-3 ovarian, 10.2%; in the test with HS 578T breast, -3.79% (active); with NCI/ADR-RES ovarian, 21.9%.

For the compound `CC1CCc2c(C(=O)Nc3ncc(Cc4cccc([N+](=O)[O-])c4)s3)csc2C1` (stereo not given), the growth is 26.7% in the test with SR leukemia; 33% in the test on RPMI-8226 leukemia; 26.4% in the test on OVCAR-8 ovarian; 34.7% in the test with OVCAR-5 ovarian; 39.3% in the test with OVCAR-4 ovarian; 21.6% in the test on SK-OV-3 ovarian. For the same compound, the growth in the test with IGROV1 ovarian is 30.7%; in the test on OVCAR-3 ovarian it was 1.09% (active); in the test with HS 578T breast, 19.1%; with NCI/ADR-RES ovarian, 15.6%.

As for `Nc1n[nH]c2cccc(C#Cc3cccc(NC(=O)c4cc(F)cc(C(F)(F)F)c4)c3)c12`, the growth in the test on SR leukemia was 60.5%; with RPMI-8226 leukemia it was 63.8%; in the test on OVCAR-8 ovarian it was 94.2%; in the test on OVCAR-5 ovarian, 70.8%; in the test on OVCAR-4 ovarian it was 90.5%; in the test on SK-OV-3 ovarian it was 114%. In addition, the growth is 25.5% in the test on IGROV1 ovarian, 80.7% in the test with OVCAR-3 ovarian, 36.8% in the test with HS 578T breast and 93.1% in the test with NCI/ADR-RES ovarian.

On to `CC(C)c1ccc(-n2c(=S)[nH]c3sc4cc(O)ccc4c3c2=O)cc1`, for which the growth was 102% with SR leukemia; 100% in the test with RPMI-8226 leukemia; 102% in the test with OVCAR-8 ovarian; 100% in the test with OVCAR-5 ovarian; 111% in the test with OVCAR-4 ovarian; 112% in the test on SK-OV-3 ovarian. In addition, the growth in the test on IGROV1 ovarian is 91.4%; in the test with OVCAR-3 ovarian it was 104%; in the test on HS 578T breast it was 92.4%; in the test with NCI/ADR-RES ovarian it was 103%.

Turning to `CCCCCCCCCCCCCCCCOCCCOP(=O)(O)C1CCCN(O)C1=O` (stereo not given), the growth with SR leukemia was 7.77% (active); in the test on RPMI-8226 leukemia it was 10.9%; in the test on OVCAR-8 ovarian it was 23.8%; in the test on OVCAR-5 ovarian it was 20%; in the test on OVCAR-4 ovarian, 16.5%; with SK-OV-3 ovarian, 34.4%. Moreover, the growth in the test on IGROV1 ovarian is -2.28% (active); with OVCAR-3 ovarian it was 17.3%; in the test on HS 578T breast it was 83.1%; with NCI/ADR-RES ovarian, 8.85% (active).

Consider `CC(=O)N1N=C(c2ccc(C(F)(F)F)c(F)c2)CC1c1[nH]c(C)c(C(=O)NCC(F)(F)F)c1C` (stereo not given), for which the growth was 86.9% with SR leukemia; 90.7% in the test with RPMI-8226 leukemia; 41.9% with OVCAR-8 ovarian; 79.3% with OVCAR-5 ovarian; 13.6% in the test with OVCAR-4 ovarian; 75.2% with SK-OV-3 ovarian. The growth in the test with IGROV1 ovarian was 69.5%; in the test with OVCAR-3 ovarian it was 68.3%; in the test on HS 578T breast it was 31.8%; in the test on NCI/ADR-RES ovarian, 78.5%.

Take `CC/C=C\C[C@H](O)C/C=C1/C(=O)C=C[C@@H]1C/C=C\CCCC(=O)N(C)C`: the growth with SR leukemia is 6.2% (active); in the test with RPMI-8226 leukemia, 4.43% (active); in the test on OVCAR-8 ovarian, 2.8% (active); in the test with OVCAR-5 ovarian, 19.2%; in the test with OVCAR-4 ovarian, 43.9%; in the test with SK-OV-3 ovarian it was 21.8%. Besides, the growth was 11.5% with IGROV1 ovarian, 8.73% (active) in the test with OVCAR-3 ovarian, 16.4% in the test with HS 578T breast and 16.7% in the test with NCI/ADR-RES ovarian.

With `Cn1c(=O)cc2c3c(c(NCCCO)ccc31)C(=O)c1ccccc1-2`, the growth in the test on SR leukemia is 13.4%; in the test with RPMI-8226 leukemia it was 54.6%; in the test on OVCAR-8 ovarian it was 33.2%; with OVCAR-5 ovarian it was 65.6%; with OVCAR-4 ovarian, 47.7%; in the test on SK-OV-3 ovarian it was 51.6%. Also, the growth in the test on IGROV1 ovarian was 41.8%; in the test with OVCAR-3 ovarian, 54.4%; in the test with HS 578T breast, 60.2%; with NCI/ADR-RES ovarian, 57.1%.

On to `COc1ccc(CN2c3ccccc3Sc3ccccc32)cc1F`, for which the growth with SR leukemia is 16.9%; in the test with RPMI-8226 leukemia, 21.2%; in the test with OVCAR-8 ovarian, 23.7%; with OVCAR-5 ovarian it was 43.1%; in the test on OVCAR-4 ovarian, 49.2%; in the test on SK-OV-3 ovarian, 16.8%. For the same compound, the growth with IGROV1 ovarian is 35.5%; in the test with OVCAR-3 ovarian, -5.46% (active); in the test with HS 578T breast, 16.9%; in the test on NCI/ADR-RES ovarian, 2.82% (active).

Take `C=C1C(=O)O[C@H]2[C@H]1CC/C(COC(=O)/C=C\C(=O)NCc1ccc(Cn3c(=O)sn(CCI)c3=O)cc1)=C\CC[C@@]1(C)O[C@@H]21`: the growth in the test with SR leukemia was 2.49% (active); in the test with RPMI-8226 leukemia, 22.4%; with OVCAR-8 ovarian, 58.3%; in the test on OVCAR-5 ovarian, 77.7%; in the test on OVCAR-4 ovarian, 48.3%; with SK-OV-3 ovarian it was 133%. The growth with IGROV1 ovarian is 3.61% (active); in the test with OVCAR-3 ovarian, 10.4%; in the test on HS 578T breast, 89.3%; in the test on NCI/ADR-RES ovarian, 98%.
